# Screening results (PubChem)
# A selection: hits, their analogues and other compounds. The true share with any hit is near 12%.
# BAZ2B inh: BAZ2B (human) inhibition; Q9UIF8; AlphaScreen BAZ2B-H3K14Ac peptide displacement; Potency, µM (highest dose often 114 µM), for inactives: at the top dose activity change, negative = inhibition, most hits filed as inhibitors; hit rate 4.4% among 360,000; further: on the % scale 0 is the no-effect control and ±100 the full control effect; nearly all actives have a fitted effect of over 60% in size
#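 Multi-concentration screen (max 110 uM) measuring displacement of acetylated histone H3 peptide from BAZ2B by AlphaScreen, using 50 nM protein, 50 nM peptide and 10 ug/mL streptavidin donor plus Ni-chelate acceptor beads.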
# HP1b binding inh: inhibitors of HP1-beta chromodomain binding to methylated histone tails. P83916. AID 540317. Potency, µM (titrated, usually from 114 µM), without a hit: at the highest dose activity change, negative = inhibition, actives largely listed as inhibitors. hit rate 0.56% among 390,000. AlphaScreen HP1-beta / biotin-H3K9me3 peptide binding; further: nearly all actives have a fitted effect of over 70% in size
# Target sequence (P83916 whole entry, looked up): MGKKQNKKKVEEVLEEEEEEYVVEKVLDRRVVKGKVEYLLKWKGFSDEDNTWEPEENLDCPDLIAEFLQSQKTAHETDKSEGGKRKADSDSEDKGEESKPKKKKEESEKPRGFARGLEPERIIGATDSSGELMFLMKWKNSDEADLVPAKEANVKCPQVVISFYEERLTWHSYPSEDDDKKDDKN
#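 AlphaScreen: HP1-beta (50 nM) preformed 30 min with biotin-H3(1-18)K9me3 peptide (50 nM) in PBS pH 7.4, 0.01% Tween-20. Compound added for 30 min at RT, then streptavidin donor/nickel chelate acceptor beads (10 ug/mL) for 30 min.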
# G9a inh: G9a (human) methyltransferase inhibition; Q96KQ7; G9a H3K9 monomethylation, AlphaScreen, 2 h; Potency, µM (top dose mostly 102 µM), for the others: at the top dose activity, negative = inhibition, most hits filed as inhibitors; hit rate 8.8% among 350,000; AID 504332; further: on the % scale 0 is the no-effect control and ±100 the full control effect; nearly all actives have a fitted effect of over 75% in size
# Target sequence (Q96KQ7 913-1193 limits assumed): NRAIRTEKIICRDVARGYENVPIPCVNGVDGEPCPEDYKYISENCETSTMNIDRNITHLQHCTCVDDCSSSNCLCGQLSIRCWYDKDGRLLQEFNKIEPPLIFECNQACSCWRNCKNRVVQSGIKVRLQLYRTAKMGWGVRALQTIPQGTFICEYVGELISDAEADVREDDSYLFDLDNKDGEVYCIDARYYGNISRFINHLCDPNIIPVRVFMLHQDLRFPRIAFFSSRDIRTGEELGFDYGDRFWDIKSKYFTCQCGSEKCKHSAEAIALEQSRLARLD
#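 Step 1: enzyme (final 20 nM) with compound, 15 min RT. Step 2: substrate peptide 500 nM and SAM 20 uM, 2 h RT. Step 3: anti-H3K9me1 antibody and AlphaScreen beads, 10 min, then plate read.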
# Sfp inh: inhibitors of Bacillus subtilis Sfp phosphopantetheinyl transferase | Q9F4F7 | Biochemical Sfp PPTase activity, qHTS | Potency, µM, for the others: largest response in the series, negative = inhibition, usual class: inhibitors | hit rate 3.5% among 310,000;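 further: the enzyme is Sfp with the accession as filed and its product quenches rhodamine fluorescence; 0% = enzyme reaction without inhibitor and -100% = no enzyme wells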
#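 Step 1, compound plus 15 nM Sfp-PPTase, 15 min, room temperature. Step 2, add rhodamine-CoA (5 uM) and BHQ-2-YbbR (12.5 uM). Step 3, read 525/598 nm fluorescence at 0 and 30 min.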
# JMJD2A Tudor: JMJD2A Tudor domain (human) inhibition; Potency, µM (titrated, usually from 114 µM), inactives show at the highest dose activity change, negative = inhibition, usual class: inhibitors; AlphaScreen JMJD2A-Tudor / H3K4me3 peptide binding; O75164; hit rate 4.4% among 390,000; further: on the % scale 0 is the no-effect control and ±100 the full control effect; nearly all actives have a fitted effect of over 50% in size
# * marks the source's active call; other numbers are inactive results; ? = inconclusive; · = no result shown; ! = not confirmed by another sample; [ ] = dose if it differs, or a comment. The call rests on the fitted dose curve; in most records, active means well fitted curve in the direction sought with a large enough effect; inconclusive means small, poorly fitted or top-dose-only effect, or another doubt; inactive means no such curve, though single readings can be large; an effect the other way counts as inactive or inconclusive. Potency means the concentration at half of the fitted maximal effect.
SMILES,BAZ2B inh,HP1b binding inh,G9a inh,Sfp inh,JMJD2A Tudor
CC(C)(C)C1CCC(=NNC(=S)Nc2cccnc2)CC1 (centres undefined),?,18%,10µM*,?,?
c1csc(-c2noc(COc3ccc4c(c3)CCCC4)n2)c1,234%,349%,4%[12.7 µM],45µM*,242%
COc1ccc(C2C3C=CCC(c4cccc(-c5ccc(C)cc5)c4)C3C(=O)N2Cc2ccccc2)cc1Cl (centres undefined),-7%,23%,2%[59 µM],9%,-7%
Cc1ccc(NC(=O)CCNC(=O)c2ccc(Br)cc2)cc1S(=O)(=O)N1CCCCCC1,1%,6%,50µM*,·,-18%
CC1CN(CCCCOc2cccc(Oc3ccccc3)c2)CC(C)O1 (centres undefined),35µM*,?,-125%[59 µM],?,0.89µM*
COC(=O)c1ccccc1NC(=O)CSc1nc(=O)cc(N)n1-c1ccccc1,-14%,8%,-11%[59 µM],·,-32%
CC(C)(C)[C@@H]1CCC(=O)N(CC[C@H](Sc2ccc(Br)cc2)c2ccccc2)CC1,·,106%,·,·,60%
COc1ccc(-c2c(-c3ccccc3OC)oc3ccccc23)cc1F,58%,123%,-3%[0.501 µM],·,85%
COc1cccc(O)c1O,·,·,·,20µM*,·
CC(C)(C)c1cc[n+](-c2[nH]c(=O)sc2/C=N/NC(=O)c2ccccc2[O-])cc1,-12%,9%,79µM*,-1%,-26%
N#C/C(=C\c1cccnc1)C(=O)Nc1ccccc1[N+](=O)[O-],-14%,9%,24%,9%,?
Cc1ccc(-c2nc(CS(=O)CC(=O)N3CCN(c4ccccc4)CC3)c(C)o2)cc1 (centres undefined),?,15%,?,0%,-21%
CN1CCN(C(=O)/C(=C\c2ccccc2)c2ccccc2)CC1,1%,10%,?,-1%,-5%
O=C(NNC(=S)Nc1ccc(Br)cc1)c1ccccc1,-17%,17%,-25%,10%,-24%
OCCNCCCOc1ccc(Cl)cc1Br,-1%,22%,-1%[59 µM],13%,-14%
NC(=O)C1(Nc2ccccc2)CCCC1,·,32%,·,·,-8%
COc1cccc(CNCCSc2nnnn2C)c1OCc1ccccc1,-18%,26%,7%[59 µM],·,-14%
COc1ccc(N2CCN(c3ncnc4c3cnn4C)CC2)cc1,-18%,23%,14µM*,·,-34%
COC(=O)C(C)(N)Cc1ccc(O)cc1 (centres undefined),10%,21%,25µM*!,·,-19%
Cc1cc(C)cc(NC2=C(N)C(=O)c3ccccc3C2=O)c1,?,-19%,1.6µM*,18%,?
CCCn1c(N)c(N(CCOC)C(=O)c2ccc(C#N)cc2)c(=O)[nH]c1=O,-9%,27%,71µM*,9%,5%
C/C(CC(=O)Nc1ccc(N(C)C)cc1)=N\NC(=O)c1cnccn1,-35%,-7%,?,56µM*,79µM*
Cc1ccc(C(C)C)c(OCc2ccc(C(=O)Nc3ccc(S(N)(=O)=O)cc3C)o2)c1,-37%,4%,?,·,?
CCc1nc2nc(C)c(NS(=O)(=O)c3ccc(C)cc3)c(=O)n2[nH]1,-10%,29%,-28%[59 µM],·,-3%
N#Cc1nc(-c2ccc(COc3ccc(Cl)cc3)o2)oc1N1CCCCC1,?,-8%,3.2µM*,·,?
SMILES,BAZ2B inh,HP1b binding inh,G9a inh,Sfp inh,JMJD2A Tudor
CC1CN(C(=O)Nc2cccc(C(F)(F)F)c2)CC(C)O1 (centres undefined),1%,23%,12%,1%,-7%
COC(=O)c1scc(C)c1N/N=C(\C)c1ccc(F)cc1F,27%,100%,8%,-5%,50%
Clc1ccc(CSc2nnc(-c3ccncc3)o2)cc1,-5%,31%,25%[2.33 µM],3%,39%
CCCCC(=O)OC1=C(C(C)=O)N(Cc2ccccc2)S(=O)(=O)c2ccccc21,?,15%,?,·,79µM*
C(/Oc1ccccc1)=C1\Nn2c(nnc2-c2cc(-c3ccccc3)n[nH]2)S1,·,24%[57 µM],·,·,-11%[57.1 µM]
COc1cccc(NC(=O)CSc2ncnc3c2oc2ccccc23)c1,7%,32%,13%,71µM*,-14%
CCOC(=O)c1cc(S(=O)(=O)N2CCN(c3ccccc3OC)CC2)[nH]n1,-10%,11%[57 µM],28µM*,·,-23%
O=C(NCc1ccco1)c1cc(-c2cccs2)nc2ccccc12,-7%,39%,9%[59 µM],-18%,-30%
COc1ccc(NC(=O)CC2Nc3ccccc3NC2=O)c([N+](=O)[O-])c1 (centres undefined),-15%,1%,50µM*,19%,-9%
CN1c2ccccc2C(C)(C)C12C=Nc1c(ccc3ccccc13)O2 (centres undefined),50µM*,0%,·,-94%,?
CCn1c(C)nc2cc(C(=O)NNC(=O)CN(C)S(=O)(=O)c3ccc(NC(C)=O)cc3)ccc21,·,64%,·,·,-2%
OC[C@H]1O[C@@H](n2cnc3c(Nc4ccccc4)ncnc32)[C@H](O)[C@H]1O,·,·,32%[12.7 µM],·,·
O=C1c2ccccc2-c2onc3c(Oc4ccccc4)cc(O)c1c23,35µM*,·,?,-12%,·
CCN(CC)CCC(c1ccc(N(C)C)cc1)c1c(OC)cc(OC)c2ccc(=O)oc12 (centres undefined),40µM*,-27%,?,0%,45µM*
CC(C)(C)Cc1nnc(NC(=O)c2ccc3c(c2)OCO3)s1,-15%,?,8.9µM*,-99%,-19%
CC(Sc1nnc(-c2ccco2)o1)C(=O)NCCC1=CCCCC1 (centres undefined),-2%,44%,50µM*,8%,-5%
O=C(Nc1cccc2nsnc12)c1ccc(-c2ccc(Br)cc2)o1,-32%,15%,40µM*,40µM*,3%
Cc1ccsc1/C=N/Nc1ccc(F)cc1F,?,-29%,1.3µM*,-2%,-34%
Clc1cc2cccnc2c2ncccc12,3.5µM*,22%,?,·,-7%
Cc1ccc(NC(=O)Cc2c[nH]c3ccccc23)cc1S(=O)(=O)N1CCCCCC1,-39%,28%,25µM*,3%,-19%
Cn1nc(C(=O)Nc2ccc(F)c(Cl)c2)c2c1-c1ccccc1S(=O)(=O)C2,-17%,27%,-30%[59 µM],·,-16%
O=C(c1cccc(Cl)c1)N1CCCC(c2ccc(Cl)cc2)=N1,44%,63%,65%[59 µM],-26%,28%
COC(=O)c1ccccc1NC(=O)Cn1c(=O)n(CCCC(=O)NCc2ccccc2OC)c(=O)c2ccccc21,2%,26%,2%[59 µM],·,14%
COC(=O)C1=C(C(=O)OC)[C@@H]2N(Cc3ccccc3)c3ccccc3[C@@]23C[C@@H](C(=O)OC)N(S(=O)(=O)c2ccc(C#N)cc2)C3=N1,·,·,·,-10%,·
CCOc1cccc(C(=O)NC(=S)Nc2ccc(N3CCN(CC)CC3)cc2)c1,35µM*,?,14µM*,-6%,56µM*
CN1CCN(CCCCC(=O)c2ccccc2)CC1,?,45%,?,8%,-33%
CC1(C)CC(=O)C(C(c2ccco2)C2C(=O)CC(C)(C)CC2=O)C(=O)C1,-25%,51%,?,50µM*,?
